The results in this text go back to PubChem BioAssay (NCI).

Assay in all cases: NCI-60 one-dose screen, 48 h (100 = growth as untreated, 0 = no growth, -100 = all killed)
What all share (details): 10 µM unless noted

Assay [1] deals with SR leukemia.
For assay [2], the system named is RPMI-8226 leukemia.
Assay [3] concerns OVCAR-8 ovarian.
In assay [4] the test system is OVCAR-5 ovarian.
The subject of assay [5] is SK-OV-3 ovarian.
In assay [6] the test system is IGROV1 ovarian.
For assay [7], the system named is OVCAR-3 ovarian.
Assay [8] deals with HS 578T breast.
Assay [9] deals with NCI/ADR-RES ovarian.
Assay [10] relates to OVCAR-4 ovarian.

The panel holds about 83,000 compounds, 20% with a hit somewhere; the sample as a whole holds those more often.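 Note: values are percent growth. 100 is the growth of untreated cells, values between 100 and 0 indicate rising inhibition; between -100 and 0 indicates cell death.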 Unmarked numbers belong to inactive results. The source made the active and inactive calls. Rule for the calls: active = growth percent below 10; inactive = the rest.

Take `CCOC(=O)c1ccc(NC2=C(Cl)C(=O)c3nc(C)ccc3C2=O)cc1`: the growth in assay [1] is 22.6%; in [2], 4.69% (active); in [3], 68.4%; in assay [4] it was 91.5%; in [5], 94.4%; in assay [6] it was 7.95% (active). Further, the growth in [7] is -18.8% (active); in [8], 50.2%; in assay [9], 45.9%.
Consider `CCc1cc(OC(=O)N2CCC(N3CCCCC3)CC2)ccc1Nc1cc(-c2ccc(-n3cccn3)cc2)[nH]n1`, for which the growth in assay [1] was -9.25% (active); in assay [2], 20.9%; in assay [3], 86.2%; in assay [4], 87.4%; in [5], 85.9%; in assay [6], 56.9%. Also, the growth in [8] was 66.8%; in [9] it was 82.5%.
Take `Cc1ccc(NC(=O)/C=C/c2ccc(OCCCOc3ccc4c(C)cc(=O)oc4c3)cc2)cc1`: the growth in assay [1] is 70.2%; in assay [2], 90.1%; in [3], 52.3%; in assay [4], 91.6%; in assay [5], 79.8%; in assay [6] it was 73.3%. Moreover, the values for the growth in [8] and in [9] were 40% and 52.5%, respectively.
For the compound `O=C1C(N2CCN(c3ccccc3)CC2)=C(Cl)C(=O)c2ncccc21`, the growth in assay [1] is 3.69% (active); in assay [2] it was 35.5%; in assay [3], 73.5%; in [4] it was 107%; in assay [5] it was 91.5%; in assay [6] it was 70%. Further, the results for the growth in [8] and in assay [9] were 79.8% and 77%, respectively.
Consider `CC(C)Sc1nc(-c2ccccc2)c(C#N)c(N2CCOCC2)n1`, for which the growth in assay [1] was 78.9%; in assay [2], 90.7%; in [3] it was 69.3%; in [4], 59.8%; in assay [5], 86.8%; in assay [6], 5.14% (active). The growth in assay [8] is 50%; in assay [9] it was 71.1%.
With `COc1ccc(/C(=N\NC(N)=S)c2ccc(Cl)cc2)cc1OC`, the growth in assay [1] is 29.3%; in assay [2], 45.6%; in [3], 37.8%; in assay [4] it was 51.2%; in assay [10] it was 60.6%; in [5] it was 18.3%. In addition, the results for the growth in assay [8] and in [9] were 3.4% (active) and 7.07% (active), respectively.
As for `O=C1Nc2ccccc2/C1=C/c1ccc(OCC(=O)c2ccccc2)cc1`, the growth was 101% in assay [1]; 95% in [2]; 94.8% in assay [3]; 102% in assay [4]; 102% in [5]; 102% in [6]. The growth is 93.9% in [8] and 98.2% in [9].
As to `Cc1ccc(N2CCN(C3=C(Cl)C(=O)c4ncccc4C3=O)CC2)cc1`, the growth is 4.58% (active) in [1]; 11.8% in [2]; 67.9% in assay [3]; 110% in assay [4]; 112% in assay [5]; 58.6% in assay [6]. Besides, the growth in [8] was 79.7%; in [9], 55.8%.
Take `O=C(CSc1nnc(-c2cccs2)n1-c1ccccc1)Nc1ccccc1`: the growth in assay [1] was 61.3%; in assay [2] it was 99.7%; in assay [3], 53.5%; in assay [4], 96.7%; in [5], 80.1%; in [6], 89.9%. In addition, the growth is 84.2% in assay [7], 33.2% in assay [8] and 61.9% in assay [9].
As for `CC(=O)c1cc(C(=O)N2c3ccccc3Sc3ccccc32)n2c1ccc1ccccc12`, the growth in [1] was 11%; in assay [2], 48.3%; in [3], 71.5%; in assay [4], 86.6%; in [10], 78.1%; in [5] it was 59.8%. Also, the values for the growth in [8] and in [9] were 55.1% and 35.9%, respectively.
Regarding `N#Cc1nc(-c2ccccc2)oc1N1CCC(C2(C(F)(F)F)N=N2)CC1`, the growth in assay [1] is 85.1%; in assay [2], 97.2%; in assay [3], 97.6%; in assay [4], 109%; in [5], 96.2%; in [6] it was 108%. Further, the figures for the growth in [8] and in assay [9] were 96.7% and 102%, respectively.
On to `CSc1ccc(C(=NNS(=O)(=O)c2ccc(C)cc2)c2ccc(Cl)cc2)cc1`, for which the growth in [1] was 114%; in [2] it was 97.8%; in assay [3] it was 99.5%; in [4], 94.3%; in assay [5] it was 111%; in assay [6], 96.8%. In addition, the growth in assay [8] was 101%; in assay [9] it was 98.2%.
Regarding `COc1ccc(-c2c(C(N)=O)c(N)n(Cc3nc4ccccc4[nH]3)c(=O)c2C#N)c(OC)c1`, the growth in assay [1] was 90.5%; in [2], 99%; in assay [3], 97.2%; in assay [4] it was 110%; in assay [5] it was 90.9%; in assay [6], 72%. Besides, the values for the growth in assay [8] and in assay [9] were 99.2% and 102%, respectively.
Consider `Clc1ccc2c(N/N=C/c3c[nH]c4ccccc34)ccnc2c1`, for which the growth is 2.13% (active) in [1]; -25% (active) in assay [2]; -68% (active) in assay [3]; -83.9% (active) in [4]; -85.6% (active) in assay [5]; -87.2% (active) in assay [6]. The growth in [8] was -47% (active); in [9], -71.8% (active).
With `C=C(C)[C@@H]1CC[C@]2(COP(=O)(OCC)OCC)CC[C@]3(C)[C@H](CC[C@@H]4[C@@]5(C)CC[C@H](OP(=O)(OCC)OCC)C(C)(C)[C@@H]5CC[C@]43C)[C@@H]12`, the growth was 30.2% in assay [1]; -18.1% (active) in assay [2]; 40.5% in [3]; 84.3% in assay [4]; 65.5% in assay [10]; 77.2% in assay [5]. The growth is 74.7% in [8] and 31.8% in [9].
